Experiment in all cases: DAPPL (digital affinity profiling via proximity ligation, sequencing); 10 mM Tris-HCl pH 7.5, 50 mM NaCl, 1 mM DTT, 4% glycerol, room temperature, 30 min; GST-TFs on glutathione beads, 16-mer random dsDNA library, 0.1% formaldehyde crosslink after washing; high values mean tight binding
Test [1] deals with T1, FEV (Homo sapiens, UniProt Q99581 1-238).
T1 sequence: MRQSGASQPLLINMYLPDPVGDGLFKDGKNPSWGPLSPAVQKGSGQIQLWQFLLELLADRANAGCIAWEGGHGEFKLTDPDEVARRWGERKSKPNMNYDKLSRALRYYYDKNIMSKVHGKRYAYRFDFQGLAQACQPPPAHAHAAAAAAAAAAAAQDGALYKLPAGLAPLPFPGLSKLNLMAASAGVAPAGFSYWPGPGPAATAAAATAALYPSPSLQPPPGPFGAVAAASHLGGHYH
The following applies: protein: recombinant; tags: N-terminal GST; dsDNA, one strand shown. The gist of the method:
(§1)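 In yeast, human transcription factors were expressed with a GST fusion, then pulled down on glutathione beads and given DNA barcodes. Pooled with a tag-only sample, they were exposed to 200 nmole of a 16-mer random double-stranded DNA library (Tris/NaCl/DTT/glycerol buffer, room temperature, 30 min), washed, crosslinked with 0.1% formaldehyde, proximity-ligated using BsaI/T4 ligase for 1 h at 37 °C, PCR-amplified and read on an Illumina NextSeq500. Each hexamer's frequency of reads for a factor, divided by the matching frequency for the tag-only sample, gives the binding signal.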

Test [2] addresses ETV5 (Homo sapiens, UniProt P41161 1-510). The following applies: protein: recombinant; tags: N-terminal GST; dsDNA, one strand shown. The gist of the method:
as §1

Test [3] has as its target HSF1 (Homo sapiens, UniProt Q00613 1-529). The following applies: protein: recombinant; tags: N-terminal GST; chain copies: 3; dsDNA, one strand shown. The gist of the method: as §1
For test [4], the target named is T2, SPIC (Homo sapiens, UniProt Q8N5J4 1-248).
T2 sequence: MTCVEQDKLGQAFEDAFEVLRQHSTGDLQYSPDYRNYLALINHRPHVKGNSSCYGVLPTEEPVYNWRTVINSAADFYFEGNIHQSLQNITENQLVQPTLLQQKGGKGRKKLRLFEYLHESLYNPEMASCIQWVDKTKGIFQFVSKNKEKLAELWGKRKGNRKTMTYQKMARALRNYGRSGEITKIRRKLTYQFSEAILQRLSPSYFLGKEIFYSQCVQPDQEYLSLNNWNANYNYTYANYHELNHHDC
The settings on record: protein: recombinant; tags: N-terminal GST; dsDNA, one strand shown. The procedure, abridged: as §1

For test [5], the target named is ELF4 (Homo sapiens, UniProt Q99607 1-663). The settings on record: protein: recombinant; tags: N-terminal GST; dsDNA, one strand shown. The gist of the method:
as §1

Test [6] addresses T3, ELK4 (Homo sapiens, UniProt P28324-2 1-405).
T3 sequence: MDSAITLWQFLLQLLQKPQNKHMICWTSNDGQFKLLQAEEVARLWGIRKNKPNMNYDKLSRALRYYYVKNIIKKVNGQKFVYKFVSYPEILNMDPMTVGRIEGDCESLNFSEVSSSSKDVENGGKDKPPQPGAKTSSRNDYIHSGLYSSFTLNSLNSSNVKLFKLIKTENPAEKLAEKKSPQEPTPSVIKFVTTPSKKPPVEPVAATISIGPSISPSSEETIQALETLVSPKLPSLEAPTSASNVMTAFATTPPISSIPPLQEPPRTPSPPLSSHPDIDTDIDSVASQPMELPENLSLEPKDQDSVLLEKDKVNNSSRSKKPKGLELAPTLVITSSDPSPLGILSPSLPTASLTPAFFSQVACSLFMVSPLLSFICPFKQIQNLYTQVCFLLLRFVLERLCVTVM
The following applies: protein: recombinant; tags: N-terminal GST; dsDNA, one strand shown. The gist of the method: as §1

The target of test [7] is T4, ETV2 (Homo sapiens, UniProt O00321 1-342).
T4 sequence: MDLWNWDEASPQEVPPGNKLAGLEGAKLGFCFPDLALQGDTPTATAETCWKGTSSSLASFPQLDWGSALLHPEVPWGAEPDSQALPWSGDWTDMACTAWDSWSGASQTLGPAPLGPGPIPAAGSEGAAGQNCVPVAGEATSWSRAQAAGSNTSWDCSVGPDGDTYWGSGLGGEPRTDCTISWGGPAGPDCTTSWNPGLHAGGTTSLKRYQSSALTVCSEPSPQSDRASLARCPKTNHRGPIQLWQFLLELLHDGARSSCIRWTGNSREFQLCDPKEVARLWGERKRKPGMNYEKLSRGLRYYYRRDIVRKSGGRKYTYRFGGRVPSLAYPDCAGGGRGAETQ
The settings on record: protein: recombinant; tags: N-terminal GST; dsDNA, one strand shown. The gist of the method:
as §1

Test [8] concerns the target T5, ELF3 (Homo sapiens, UniProt P78545 1-371).
T5 sequence: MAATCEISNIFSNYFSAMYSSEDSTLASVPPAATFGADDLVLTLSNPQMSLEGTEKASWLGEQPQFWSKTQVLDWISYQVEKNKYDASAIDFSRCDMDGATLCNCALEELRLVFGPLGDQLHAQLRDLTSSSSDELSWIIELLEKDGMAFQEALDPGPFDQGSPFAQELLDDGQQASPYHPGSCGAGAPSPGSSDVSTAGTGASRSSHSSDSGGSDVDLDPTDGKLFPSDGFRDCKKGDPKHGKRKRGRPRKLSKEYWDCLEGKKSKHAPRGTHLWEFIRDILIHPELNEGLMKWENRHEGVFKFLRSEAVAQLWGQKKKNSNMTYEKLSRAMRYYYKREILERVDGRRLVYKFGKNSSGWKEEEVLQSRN
The following applies: protein: recombinant; tags: N-terminal GST; dsDNA, one strand shown. The procedure, abridged:
as §1

The target in test [9] is CRX (Homo sapiens, UniProt O43186 1-299). The following applies: protein: recombinant; tags: N-terminal GST; dsDNA, one strand shown. The gist of the method:
as §1

Test [10] has as its target ETV1 (Homo sapiens, UniProt P50549 1-477). The following applies: protein: recombinant; tags: N-terminal GST; dsDNA, one strand shown. The procedure, abridged: as §1
In test [11] the target is T6, ERF (Homo sapiens, UniProt P50548 1-548).
T6 sequence: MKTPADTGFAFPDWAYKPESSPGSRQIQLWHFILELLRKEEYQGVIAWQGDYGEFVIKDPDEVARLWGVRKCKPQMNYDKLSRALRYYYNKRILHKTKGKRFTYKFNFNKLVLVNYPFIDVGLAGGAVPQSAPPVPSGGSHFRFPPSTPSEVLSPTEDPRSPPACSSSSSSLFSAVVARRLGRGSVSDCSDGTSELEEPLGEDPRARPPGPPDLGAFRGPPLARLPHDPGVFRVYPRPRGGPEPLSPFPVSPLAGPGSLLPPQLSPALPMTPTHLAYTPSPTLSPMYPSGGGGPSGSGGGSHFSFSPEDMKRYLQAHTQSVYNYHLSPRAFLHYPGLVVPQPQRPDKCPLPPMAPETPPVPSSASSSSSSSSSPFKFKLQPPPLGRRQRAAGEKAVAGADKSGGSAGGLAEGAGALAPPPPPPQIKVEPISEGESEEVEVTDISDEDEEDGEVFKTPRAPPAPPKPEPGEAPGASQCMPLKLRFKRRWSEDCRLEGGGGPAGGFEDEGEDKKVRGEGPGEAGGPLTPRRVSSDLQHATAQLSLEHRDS
The settings on record: protein: recombinant; tags: N-terminal GST; dsDNA, one strand shown. The procedure, abridged:
as §1

In test [12] the target is T7, ETV3L (Homo sapiens, UniProt Q6ZN32 1-361).
T7 sequence: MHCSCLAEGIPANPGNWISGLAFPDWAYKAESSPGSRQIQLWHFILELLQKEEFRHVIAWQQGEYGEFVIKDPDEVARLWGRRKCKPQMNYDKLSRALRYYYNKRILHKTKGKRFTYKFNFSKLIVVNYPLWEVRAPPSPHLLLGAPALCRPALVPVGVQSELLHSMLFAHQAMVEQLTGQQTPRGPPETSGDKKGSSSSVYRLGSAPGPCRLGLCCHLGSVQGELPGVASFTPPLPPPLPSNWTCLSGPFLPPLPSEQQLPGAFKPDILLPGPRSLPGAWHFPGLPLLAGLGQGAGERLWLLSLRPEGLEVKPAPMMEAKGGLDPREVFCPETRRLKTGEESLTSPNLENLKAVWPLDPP
The following applies: protein: recombinant; tags: N-terminal GST; dsDNA, one strand shown. The gist of the method: as §1

Test [13] concerns the target T8, ETS2 (Homo sapiens, UniProt P15036 1-469).
T8 sequence: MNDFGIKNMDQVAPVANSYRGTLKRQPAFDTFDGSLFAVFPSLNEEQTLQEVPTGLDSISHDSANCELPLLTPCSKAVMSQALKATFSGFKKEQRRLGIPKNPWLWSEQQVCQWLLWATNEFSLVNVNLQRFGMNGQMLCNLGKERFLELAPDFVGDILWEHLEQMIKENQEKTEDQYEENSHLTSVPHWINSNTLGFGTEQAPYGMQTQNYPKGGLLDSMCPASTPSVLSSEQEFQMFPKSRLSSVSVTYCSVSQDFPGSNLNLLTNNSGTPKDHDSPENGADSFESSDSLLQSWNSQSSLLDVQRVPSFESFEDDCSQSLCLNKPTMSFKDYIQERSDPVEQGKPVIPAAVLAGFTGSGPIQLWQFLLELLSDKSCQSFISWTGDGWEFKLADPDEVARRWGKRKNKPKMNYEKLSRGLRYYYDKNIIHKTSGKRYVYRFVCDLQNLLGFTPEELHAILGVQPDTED
The settings on record: protein: recombinant; tags: N-terminal GST; dsDNA, one strand shown. The procedure, abridged:
as §1

In test [14] the target is T9, SPDEF (Homo sapiens, UniProt O95238 1-335).
T9 sequence: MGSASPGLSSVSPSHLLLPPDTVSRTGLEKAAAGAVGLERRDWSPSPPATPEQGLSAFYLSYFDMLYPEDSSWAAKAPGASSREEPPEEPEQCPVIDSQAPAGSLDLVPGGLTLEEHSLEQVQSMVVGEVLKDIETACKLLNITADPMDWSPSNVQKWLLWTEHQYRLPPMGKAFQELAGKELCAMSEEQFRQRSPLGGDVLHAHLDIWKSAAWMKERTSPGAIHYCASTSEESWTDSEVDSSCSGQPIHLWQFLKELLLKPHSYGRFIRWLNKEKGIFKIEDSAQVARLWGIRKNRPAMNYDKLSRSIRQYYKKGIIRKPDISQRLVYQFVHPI
The settings on record: protein: recombinant; tags: N-terminal GST; dsDNA, one strand shown. The gist of the method:
as §1

For test [15], the target named is T10, ETV7 (Homo sapiens, UniProt Q9Y603 1-341).
T10 sequence: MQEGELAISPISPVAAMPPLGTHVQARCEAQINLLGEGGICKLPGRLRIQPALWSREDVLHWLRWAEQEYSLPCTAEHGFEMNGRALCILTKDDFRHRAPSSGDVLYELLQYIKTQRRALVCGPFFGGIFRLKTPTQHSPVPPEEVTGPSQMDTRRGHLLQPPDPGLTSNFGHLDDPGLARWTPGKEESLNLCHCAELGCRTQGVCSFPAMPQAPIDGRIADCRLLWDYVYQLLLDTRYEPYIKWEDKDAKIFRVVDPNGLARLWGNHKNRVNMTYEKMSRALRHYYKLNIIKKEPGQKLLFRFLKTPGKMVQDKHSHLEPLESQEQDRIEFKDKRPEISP
The following applies: protein: recombinant; tags: N-terminal GST; dsDNA, one strand shown. The procedure, abridged:
as §1

For test [16], the target named is T11, ELF5 (Homo sapiens, UniProt Q9UKW6-2 1-255).
T11 sequence: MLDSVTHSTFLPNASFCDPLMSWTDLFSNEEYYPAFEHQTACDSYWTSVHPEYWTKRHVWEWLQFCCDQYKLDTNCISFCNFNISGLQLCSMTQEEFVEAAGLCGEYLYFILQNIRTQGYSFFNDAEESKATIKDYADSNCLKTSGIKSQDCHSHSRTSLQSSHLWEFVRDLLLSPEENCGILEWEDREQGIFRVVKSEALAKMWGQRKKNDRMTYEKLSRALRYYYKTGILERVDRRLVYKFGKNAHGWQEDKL
The following applies: protein: recombinant; tags: N-terminal GST; dsDNA, one strand shown. The procedure, abridged: as §1

In test [17] the target is T12, ETV3 (Homo sapiens, UniProt P41162-2 1-143).
T12 sequence: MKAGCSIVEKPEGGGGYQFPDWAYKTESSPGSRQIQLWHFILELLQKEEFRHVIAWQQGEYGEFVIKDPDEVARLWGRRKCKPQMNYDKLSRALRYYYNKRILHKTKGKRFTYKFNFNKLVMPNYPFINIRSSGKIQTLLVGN
The following applies: protein: recombinant; tags: N-terminal GST; dsDNA, one strand shown. The gist of the method:
as §1

Test [18] has as its target ETV6 (Homo sapiens, UniProt P41212 1-452). The following applies: protein: recombinant; tags: N-terminal GST; dsDNA, one strand shown. The gist of the method: as §1

Sequence of ETV6 (P41212 whole entry): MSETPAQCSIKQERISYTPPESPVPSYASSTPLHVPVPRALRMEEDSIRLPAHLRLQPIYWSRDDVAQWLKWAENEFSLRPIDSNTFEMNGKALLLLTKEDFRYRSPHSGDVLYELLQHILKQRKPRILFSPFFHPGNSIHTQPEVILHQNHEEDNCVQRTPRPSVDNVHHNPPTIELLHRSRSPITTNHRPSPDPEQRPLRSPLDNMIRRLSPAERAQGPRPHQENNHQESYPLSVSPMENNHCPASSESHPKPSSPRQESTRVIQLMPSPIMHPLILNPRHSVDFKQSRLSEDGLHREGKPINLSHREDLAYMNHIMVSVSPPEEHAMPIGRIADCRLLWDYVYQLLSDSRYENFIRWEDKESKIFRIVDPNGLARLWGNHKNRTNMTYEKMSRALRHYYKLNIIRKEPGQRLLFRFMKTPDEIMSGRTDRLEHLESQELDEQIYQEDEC
Sequence of ETV1 (P50549 whole entry): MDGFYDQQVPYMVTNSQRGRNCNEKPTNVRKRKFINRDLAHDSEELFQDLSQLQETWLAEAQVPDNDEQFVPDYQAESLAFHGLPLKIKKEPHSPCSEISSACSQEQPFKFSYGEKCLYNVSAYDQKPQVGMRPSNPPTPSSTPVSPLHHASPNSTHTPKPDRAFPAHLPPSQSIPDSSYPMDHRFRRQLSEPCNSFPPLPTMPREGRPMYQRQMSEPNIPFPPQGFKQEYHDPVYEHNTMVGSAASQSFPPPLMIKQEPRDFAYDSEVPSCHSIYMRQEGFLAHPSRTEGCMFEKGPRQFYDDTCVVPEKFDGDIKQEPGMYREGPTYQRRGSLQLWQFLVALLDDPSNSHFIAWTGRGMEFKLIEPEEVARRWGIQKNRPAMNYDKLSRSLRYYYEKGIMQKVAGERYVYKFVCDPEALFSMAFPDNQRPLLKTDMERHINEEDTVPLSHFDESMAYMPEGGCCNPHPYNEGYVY
Sequence of ELF4 (Q99607 whole entry): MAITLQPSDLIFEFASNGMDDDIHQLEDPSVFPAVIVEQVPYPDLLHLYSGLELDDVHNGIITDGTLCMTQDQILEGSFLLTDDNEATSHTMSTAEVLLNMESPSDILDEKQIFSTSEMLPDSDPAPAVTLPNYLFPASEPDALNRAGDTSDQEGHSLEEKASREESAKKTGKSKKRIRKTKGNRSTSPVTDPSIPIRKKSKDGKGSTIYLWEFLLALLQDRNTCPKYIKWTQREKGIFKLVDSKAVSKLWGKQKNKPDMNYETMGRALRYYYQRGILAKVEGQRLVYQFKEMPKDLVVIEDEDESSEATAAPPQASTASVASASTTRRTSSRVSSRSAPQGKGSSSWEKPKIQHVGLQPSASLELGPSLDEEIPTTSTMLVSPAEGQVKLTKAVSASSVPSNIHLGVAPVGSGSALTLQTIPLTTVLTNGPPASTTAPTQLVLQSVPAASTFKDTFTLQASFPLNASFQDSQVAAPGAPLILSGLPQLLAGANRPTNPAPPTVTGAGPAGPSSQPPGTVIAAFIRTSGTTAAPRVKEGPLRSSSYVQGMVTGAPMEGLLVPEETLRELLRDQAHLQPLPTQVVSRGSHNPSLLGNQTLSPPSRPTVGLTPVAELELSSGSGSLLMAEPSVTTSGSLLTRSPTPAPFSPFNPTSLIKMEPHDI
Sequence of ETV5 (P41161 whole entry): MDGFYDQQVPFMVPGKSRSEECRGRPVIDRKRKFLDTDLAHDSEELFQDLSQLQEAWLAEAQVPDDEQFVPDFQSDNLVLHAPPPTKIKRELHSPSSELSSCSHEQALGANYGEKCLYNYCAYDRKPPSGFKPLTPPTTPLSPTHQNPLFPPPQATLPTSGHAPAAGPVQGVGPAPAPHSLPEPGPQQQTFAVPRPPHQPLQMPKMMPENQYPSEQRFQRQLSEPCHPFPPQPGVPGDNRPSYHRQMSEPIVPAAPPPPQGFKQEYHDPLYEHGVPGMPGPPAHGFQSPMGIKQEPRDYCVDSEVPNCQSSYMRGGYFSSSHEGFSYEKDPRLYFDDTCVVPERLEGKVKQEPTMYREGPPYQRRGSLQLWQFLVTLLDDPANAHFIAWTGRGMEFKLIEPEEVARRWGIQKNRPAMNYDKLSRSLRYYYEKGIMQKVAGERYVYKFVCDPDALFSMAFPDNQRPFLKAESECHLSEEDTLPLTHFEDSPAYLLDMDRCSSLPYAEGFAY
Sequence of CRX (O43186 whole entry): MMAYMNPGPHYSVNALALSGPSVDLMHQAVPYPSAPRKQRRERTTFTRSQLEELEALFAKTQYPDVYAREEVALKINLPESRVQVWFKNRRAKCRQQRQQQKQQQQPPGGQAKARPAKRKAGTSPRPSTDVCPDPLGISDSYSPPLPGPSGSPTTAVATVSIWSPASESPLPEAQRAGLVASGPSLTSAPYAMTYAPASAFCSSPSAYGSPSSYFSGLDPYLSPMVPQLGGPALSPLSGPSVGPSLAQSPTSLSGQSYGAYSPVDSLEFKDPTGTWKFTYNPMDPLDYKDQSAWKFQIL
Sequence of HSF1 (Q00613 whole entry): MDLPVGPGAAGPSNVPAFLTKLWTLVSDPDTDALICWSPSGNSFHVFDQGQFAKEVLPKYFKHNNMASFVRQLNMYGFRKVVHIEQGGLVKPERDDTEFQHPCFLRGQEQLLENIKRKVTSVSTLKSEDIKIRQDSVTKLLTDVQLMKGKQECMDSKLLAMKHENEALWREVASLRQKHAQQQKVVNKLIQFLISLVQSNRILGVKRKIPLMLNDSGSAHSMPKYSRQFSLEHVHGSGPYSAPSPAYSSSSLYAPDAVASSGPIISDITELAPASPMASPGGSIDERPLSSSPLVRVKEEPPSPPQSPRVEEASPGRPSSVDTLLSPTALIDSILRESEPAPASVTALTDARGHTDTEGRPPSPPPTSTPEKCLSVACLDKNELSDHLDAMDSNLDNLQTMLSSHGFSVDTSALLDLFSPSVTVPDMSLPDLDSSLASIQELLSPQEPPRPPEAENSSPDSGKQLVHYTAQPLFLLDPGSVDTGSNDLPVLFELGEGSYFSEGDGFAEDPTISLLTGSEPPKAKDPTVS

For the sequence TAGCCC, the binding signal in [1] was 1.21 fold enrichment (6-mer frequency, TF over GST control); in [2] it was 1.18 fold enrichment (6-mer frequency, TF over GST control); in test [3] it was 1.19 fold enrichment (6-mer frequency, TF over GST control); in test [4], 1.23 fold enrichment (6-mer frequency, TF over GST control); in test [5] it was 1.28 fold enrichment (6-mer frequency, TF over GST control); in [6] it was 1.15 fold enrichment (6-mer frequency, TF over GST control). The binding signal in test [7] was 1.15 fold enrichment (6-mer frequency, TF over GST control); in [8], 1.08 fold enrichment (6-mer frequency, TF over GST control); in [9], 1.36 fold enrichment (6-mer frequency, TF over GST control); in [10] it was 1.12 fold enrichment (6-mer frequency, TF over GST control); in [11] it was 1.18 fold enrichment (6-mer frequency, TF over GST control); in test [12], 1.11 fold enrichment (6-mer frequency, TF over GST control). The binding signal was 1.14 fold enrichment (6-mer frequency, TF over GST control) in test [13]; 1.3 fold enrichment (6-mer frequency, TF over GST control) in [14]; 1.05 fold enrichment (6-mer frequency, TF over GST control) in test [15]; 1.07 fold enrichment (6-mer frequency, TF over GST control) in test [16]; 1.24 fold enrichment (6-mer frequency, TF over GST control) in test [17]; 1.04 fold enrichment (6-mer frequency, TF over GST control) in test [18].

For the origin of these results see article PMC7862700, “An all-to-all approach to the identification of sequence-specific readers for epigenetic DNA modifications on cytosine”.
